The source of these data is PubChem BioAssay AID540333 (Southern Research Specialized Biocontainment Screening …, 2011).

Out of some 10,000 compounds screened, about 320 (3.2%) were called active. Cut-off read from the data, not from the text of the source: active = CPE inhibition mostly above about 9.1% (no sharp cut-off); inactive = mostly below about 7.2%. The sample as a whole holds a higher share of actives than the screen did.

The nature of this assay: Dengue virus cytopathic effect inhibitors, cell-based, CPE readout, HTS (AID 540333). The note with it: Dengue virus CPE inhibition in host cells, at 20 µM; active compounds read high.
`CCOC(=O)c1cc(-c2ccccc2)sc1NC(=O)C(C)C`: the CPE inhibition was 0.57% (inactive).

As for `Cn1c(C=O)c(C#CC(C)(C)O)c2ccccc21`, the CPE inhibition was 4.96% (inactive).

In the case of `Cc1ccc(C)c(Nc2ncnc(N)c2[N+](=O)[O-])c1`, the CPE inhibition was 6.21% (inactive).

Consider `O=C(Nc1cccc(Cl)c1)c1ccc(Cn2cc(Cl)cn2)cc1`, for which the CPE inhibition result is “inactive”. As for `COc1ccc(C2CC(=O)C3=C(C2)Nc2ccccc2NC3c2coc3ccccc3c2=O)cc1OC` (centres undefined), the CPE inhibition is 51.7% (active). On to `CC(C)(C)c1ccc(S(=O)(=O)N2CCSC2)cc1`, for which the CPE inhibition is 0.03% (inactive). Next, `Cc1c(C)c2ccc(OS(C)(=O)=O)cc2oc1=O`: 0.305% (inactive). `O=C(NCCCN1CCOCC1)c1onc(CSc2ccc(F)c(F)c2)c1C(=O)NCCCN1CCOCC1`: the CPE inhibition result was “inactive”. Next, `CC(=O)N1N=C(c2ccc(Br)cc2)OC1(C)CC(=O)Nc1ccccc1` (centres undefined): 4.7% (inactive); `COc1ccc(N(C(=O)CSCC(=O)Nc2cc(C)on2)C(C(=O)NC2CCCCC2)c2ccc(O)c(O)c2)cc1` (centres undefined): “inactive”; `COc1cc(C(=O)NCC(c2cccs2)N(C)C)cc(Cl)c1OC(C)C` (centres undefined): 0.015% (inactive). For the compound `COc1cc(C(=O)NNC(=S)NC(=O)c2ccc(Cl)cc2)cc(OC)c1OC`, the CPE inhibition is 2.02% (inactive). Take `Cc1ccc(NC(=S)NCCc2ccc(S(N)(=O)=O)cc2)cc1C`: the CPE inhibition entry is “inactive”. Regarding `COc1cc2cc(CCOC(=O)c3ccco3)oc(=O)c2cc1OC`, the CPE inhibition is 0.275% (inactive). With `O=C(CSc1nc2ccccc2s1)Nc1cc(S(=O)(=O)N2CCOCC2)ccc1O`, the CPE inhibition entry is “inactive”.

In the case of `CCCCn1[nH]c(-c2ccccc2)cc1=O`, the CPE inhibition result is “inactive”.

For the compound `O=C(NCCCN1CCOCC1)c1onc(CSc2ccccn2)c1C(=O)NCCCN1CCOCC1`, the CPE inhibition result is “inactive”. On to `CN(C)/N=C/c1ccc(Sc2ccc([N+](=O)[O-])cc2[N+](=O)[O-])o1`, for which the CPE inhibition is 2.35% (inactive). Regarding `CCOC(=O)[C@@H]1[C@H]2COc3cc(OC)ccc3[C@H]2N2C(=O)N(c3ccc(F)cc3)C(=O)[C@@]12C`, the CPE inhibition was 2.49% (inactive). With `CC(=O)N1CCN(CC(=O)Nc2ccccc2Sc2ccccc2)CC1`, the CPE inhibition was 0.615% (inactive). As for `Cc1ccsc1-c1n[nH]c(=S)n1CC(C)C`, the CPE inhibition entry was “inactive”. Take `O=C(CCc1ccc(Oc2cc([N+](=O)[O-])cc([N+](=O)[O-])c2)cc1)N1CCCCCC1`: the CPE inhibition is 12.4% (active). Take `COc1ccc(NC(=O)CSc2ccccc2)cc1S(=O)(=O)N1CCCCC1`: the CPE inhibition entry is “inactive”. Regarding `O=S(=O)(Nc1ccc(N=Nc2ccc(O)c3ccccc23)cc1)c1ccccc1`, the CPE inhibition was 10.4% (active). As for `Cc1ccc(S(=O)(=O)N2CCCCC2)cc1C(=O)OCC(=O)NC(=O)NC12CC3CC(CC(C3)C1)C2`, the CPE inhibition is 0.11% (inactive). Regarding `Cc1ccc(C(C(=O)NC2CCCCC2)N(Cc2ccccc2)C(=O)Cc2c[nH]c3ccccc23)o1` (centres undefined), the CPE inhibition is 24.2% (active). For the compound `COc1cc(/C(C)=N/NC(=S)NC(C)C)cc(OC)c1OC`, the CPE inhibition entry is “inactive”.

As for `Cn1cc([N+](=O)[O-])c(C(=O)Nc2ccn(C34CC5CC(CC(C5)C3)C4)n2)n1`, the CPE inhibition was 9.72% (active). `S=C(NCCCNC(=S)Nc1ccccc1)Nc1ccccc1`: the CPE inhibition result is “inactive”. Take `O=C(COC(=O)c1cc(-c2ccccc2Cl)nc2ccccc12)Nc1ncc(C(F)(F)F)cc1Cl`: the CPE inhibition result was “inactive”. In the case of `O=C1c2ccccc2C(=O)N1CN(C(=O)COc1ccc(Cl)cc1Cl)c1cccc(F)c1`, the CPE inhibition is 3.16% (inactive). Consider `O=C(NC(=S)NC1CCSC1=O)c1cccs1` (centres undefined), for which the CPE inhibition was 12.2% (active). As to `CCCCOc1ccc(/C=C/C(=O)OCC(=O)NC(=O)NCC(C)C)cc1OCC`, the CPE inhibition result was “inactive”. On to `O=C(COC(=O)/C=C/c1ccccc1Cl)NC(=O)Cc1ccccc1`, for which the CPE inhibition was 0.12% (inactive).

On to `COc1ccc(CNc2nc(-c3ccccc3)nn2C(=O)c2ccc([N+](=O)[O-])cc2)cc1`, for which the CPE inhibition result is “inactive”. For `O=C(COC(=O)c1c(Cl)ccc(Cl)c1Cl)NC(=O)NCc1ccccc1`, the CPE inhibition is 0.78% (inactive). The result for `O=C(N/N=C/c1cc(Cl)cc([N+](=O)[O-])c1O)NC12CC3CC(CC(C3)C1)C2` reads 15.6% (active). As to `Cc1ccc(NC(=O)c2cnccn2)cc1S(=O)(=O)N(C)C`, the CPE inhibition was 1.06% (inactive). Regarding `Cc1cccn2c(=O)c(/C=C(\C#N)C(N)=O)c(N3CCN(Cc4ccc5c(c4)OCO5)CC3)nc12`, the CPE inhibition was 0.905% (inactive).

On to `CCC[C@@H](NS(=O)(=O)c1ccc(C)cc1)C(=O)Oc1ccc2c3c(c(=O)oc2c1)CCC3`, for which the CPE inhibition result was “inactive”. On to `O=C1c2cccc(OCc3ccc(F)cc3)c2CCN1Cc1ccc(F)cc1`, for which the CPE inhibition was 7.61% (inactive). The result for `Cc1ccc(NC(=S)NCC(C)C)cc1` reads “inactive”; that for `O=C(COC(=O)Cc1ccsc1)NC(c1ccccc1)c1ccccc1`, “inactive”.

Turning to `CC(C)c1ccc(NC(=O)COc2ccc(F)cc2C(=O)c2cnn(-c3ccccc3)c2)cc1`, the CPE inhibition was 1.51% (inactive). `CCOC(=O)CSc1ncnc2c1c(-c1ccccc1)cn2-c1ccc(OC)cc1`: the CPE inhibition is 2.07% (inactive). Consider `COc1cc(/C=C2/C(=O)NN(c3ccc(Cl)cc3)C2=O)ccc1OC(=O)c1ccco1`, for which the CPE inhibition is 8.14% (active). Consider `COc1ccc([C@@H]2[C@@H]3C(=O)N(C(C)(C)C)C(=O)[C@@H]3[C@]3(C)C(=O)N(c4cccc(Cl)c4)C(=O)N23)cc1`, for which the CPE inhibition was 0.865% (inactive). For the compound `O=C(NCc1ccccc1)c1onc(CSc2ccc(F)c(F)c2)c1C(=O)NCc1ccccc1`, the CPE inhibition is 0.575% (inactive). With `O=Cc1cc([N+](=O)[O-])ccc1N1CCOCC1`, the CPE inhibition was 0.035% (inactive). As to `CCOC(=O)c1cc(-c2ccccc2)sc1NC(=O)C(C)Sc1nnc(N)s1` (centres undefined), the CPE inhibition is 19% (active). `CC(C)CC(=O)NC(Nc1ccc([N+](=O)[O-])cc1)C(Cl)(Cl)Cl` (centres undefined): the CPE inhibition was 6.29% (inactive). Consider `O=C(NCC1CCCO1)C(c1cccs1)N(Cc1ccccc1)C(=O)c1ccc(-c2ccccc2)[nH]1` (centres undefined), for which the CPE inhibition is 8.12% (inactive). In the case of `CCOC(=O)N1CCC(N2Cc3cccc(C(=O)N4CC(C)CC(C)C4)c3C2=O)CC1` (centres undefined), the CPE inhibition result was “inactive”. On to `Cc1ccc(NC(=O)c2cncc(Br)c2)cc1S(=O)(=O)N(C)C`, for which the CPE inhibition result is “inactive”.

With `CCCCNc1c(-c2cccc(SC(C)CC)c2)nc2ccc(Cl)cn12` (centres undefined), the CPE inhibition is 1.45% (inactive). The result for `O=C(O)CC(CC(=O)O)c1ccsc1` reads “inactive”; that for `CNC(=S)N(Cc1cccs1)Cc1cc2cc(OC)ccc2[nH]c1=O`, “inactive”; that for `CCOc1ccc(C(=O)Nc2ccc(-c3nc4ccccc4[nH]3)cc2)cc1[N+](=O)[O-]`, 8.47% (active). With `COc1ccc(C(=O)N(CC2CCCO2)C(C(=O)NCCC(C)C)c2ccc(C)cc2)cc1OC` (centres undefined), the CPE inhibition result was “inactive”. On to `CCn1ncc(/C=C/C(=O)C2CC2)c1C`, for which the CPE inhibition is 2.21% (inactive).

Take `CC(=O)Oc1ccc(N(C(C)=O)S(=O)(=O)c2cc([N+](=O)[O-])ccc2C)cc1`: the CPE inhibition result is “inactive”. `COCc1nnc(NC(=O)c2cc(OC)c(OC)cc2[N+](=O)[O-])s1`: the CPE inhibition was 0.875% (inactive).

`COc1cccc(-c2ncc3ccccc3c2COC(=O)c2ccc(C(F)(F)F)cc2)c1`: the CPE inhibition is 0.77% (inactive). Turning to `COc1ccc(NC(=O)COC(=O)CNS(=O)(=O)c2ccc(F)c(F)c2F)cc1OC`, the CPE inhibition entry was “inactive”. Consider `N/C(=N\OCC(=O)Nc1ccccc1)c1nonc1N`, for which the CPE inhibition is 0.24% (inactive). Take `COc1ccc(-n2c(SCc3ccc([N+](=O)[O-])cc3)nnc2-c2ccc(C)cc2)cc1`: the CPE inhibition was 11.5% (inactive).

Regarding `COc1ccc(NC(=O)/C=C/c2ccccc2[N+](=O)[O-])c(OC)c1`, the CPE inhibition was 0.44% (inactive). With `O=C(N/N=C/c1cc([N+](=O)[O-])ccc1O)NC12CC3CC(CC(C3)C1)C2`, the CPE inhibition was 0.635% (inactive). As to `CSCCC(NS(=O)(=O)c1ccc(Cl)cc1)C(=O)OCc1cccc(Cl)c1` (centres undefined), the CPE inhibition is 12% (active). Consider `O=c1nc2s/c(=C\c3ccc(-c4ccccc4[N+](=O)[O-])o3)c(=O)n2nc1-c1ccccc1`, for which the CPE inhibition result is “inactive”.

Turning to `CC(C)C(=O)NC(=S)Nc1ccc(S(=O)(=O)N2CCCC2)cc1`, the CPE inhibition result was “inactive”. On to `CCSc1nnc(CNC(=O)C23CC4CC(CC(C4)C2)C3)n1C1CCCCC1`, for which the CPE inhibition was 5.44% (inactive).

Consider `CCOc1ccc(Br)cc1CSC(=N)N`, for which the CPE inhibition was 13.3% (active).

For `Cn1c(SCC(=O)N2c3ccccc3Sc3ccccc32)nc2ccccc21`, the CPE inhibition is 10.5% (inactive). For the compound `COc1ccc(C2CC(c3ccccc3OC(C)=O)=NN2C(=O)/C=C/c2ccccc2)cc1` (centres undefined), the CPE inhibition is 7.79% (active). For `CN(C)c1cccc2c1C(=O)c1ccccc1C2=O`, the CPE inhibition entry was “inactive”.

Turning to `CC1c2ccccc2SC(CCCN(C)C)c2ccccc21` (centres undefined), the CPE inhibition entry was “inactive”. Next, `CCn1c(SCC(=O)N/N=C/c2c[nH]c3ccccc23)nnc1-c1ccc(C(C)(C)C)cc1`: 14.2% (active); `O=C(NC1CCCC1)C(NS(=O)(=O)c1ccc(Br)s1)c1ccccc1` (centres undefined): 0.805% (inactive).

Take `Cc1ccccc1C(=O)NCCCCc1ccccc1`: the CPE inhibition is 0.125% (inactive). Regarding `O=C1[C@@H]2[C@@H]3C[C@@H]([C@H]4ON=C(c5ccc(Cl)cc5)[C@@H]34)[C@@H]2C(=O)N1c1ccc2c(c1)OCO2`, the CPE inhibition result is “inactive”.

With `O=C1C2C(c3ccccc3)=NN(c3ccccc3)C2C(=O)N1c1ccccc1` (centres undefined), the CPE inhibition entry was “inactive”. Next, `CC(C)(Oc1ccc(Cl)cc1)C(=O)N(Cc1ccccc1)c1ccccn1`: 11% (active); `CCC(=O)NC(Nc1nc(C)cs1)(C(=O)OC)C(F)(F)F` (centres undefined): 0.32% (inactive); `CCOC(=O)/C(N=Nc1sc(C(=O)OC)c(C)c1C(=O)OCC)=C(\O)CCl`: 0.165% (inactive). As for `Cc1cccn2c(=O)c(/C=C(\C#N)C(=O)NCc3ccco3)c(N3CCCC(C)C3)nc12` (centres undefined), the CPE inhibition is 11.3% (active). Next, `CCOC(=O)C(C)(C)N(Cc1cccc(C)c1)S(=O)(=O)c1ccc(Cl)c([N+](=O)[O-])c1`: 7.24% (inactive). As for `COc1cccc(SCc2noc(C(=O)NCCC(C)C)c2C(=O)NCCC(C)C)c1`, the CPE inhibition is 23% (active). In the case of `O=C(Nc1ccn(-c2ccccc2)n1)c1ccc(Cl)cc1`, the CPE inhibition is 0.155% (inactive). Consider `S=C(Nc1ccc(OCc2ccccc2)cc1)Nc1cccc(Cl)c1Cl`, for which the CPE inhibition was 0.45% (inactive). For `O=C(CSc1nnc(CNC(=O)C23CC4CC(CC(C4)C2)C3)n1-c1ccccc1)Nc1ccc(F)cc1`, the CPE inhibition is 6.17% (inactive). Turning to `CC12CCC(C(=O)N(NC(=O)c3cccnc3)C1=O)C2(C)C` (centres undefined), the CPE inhibition is 2.09% (inactive). As for `COC(=O)c1c(NC(=O)CC2Sc3ccc(C(F)(F)F)cc3NC2=O)sc(C)c1C` (centres undefined), the CPE inhibition is 0.71% (inactive). For the compound `CC(=O)Nc1ccc(Nc2nc(C)c([N+](=O)[O-])c(Nc3ccc(NC(C)=O)cc3)n2)cc1`, the CPE inhibition result was “inactive”.
